# Screening data deposited in PubChem by National Center for Advancing Translational Sciences (NCATS).
# Sampled rows, rich in hits. Any-hit rate of the full collection: about 3.7%.
# Tau fluor cs: counter-screen for tau fibril formation inhibitors | Potency, µM (series often up to 57.7 µM) | tau K18 P301L Alexa594 fluorescence, heparin fibrillization | actives 0.93% (n = 280,000); further: nearly all actives have a fitted effect of over 55% in size
#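 Human K18 P301L tau (15 uM unlabeled plus 0.24 uM Alexa 594-labeled, final) in 100 mM sodium acetate pH 7 was mixed with compound and 20 uM heparin and incubated 6 hr at 37 C.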
# Tau ThT inhib: blocks human tau fibril formation measured by thioflavin T | P10636 | recombinant tau K18 P301L, heparin-induced fibrillization, ThT fluorescence | Potency, µM (titrated, usually from 57.4 µM), hits mostly inhibitors | actives 2.1% (n = 270,000) | AID 1460; further: nearly all actives have a fitted effect of over 55% in size
# Target sequence (P10636 561-689 P618L limits assumed): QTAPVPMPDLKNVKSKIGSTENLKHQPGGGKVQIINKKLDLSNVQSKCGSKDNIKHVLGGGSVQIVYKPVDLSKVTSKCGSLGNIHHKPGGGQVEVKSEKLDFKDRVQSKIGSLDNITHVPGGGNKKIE
#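 Fibril formation assay: tau K18 P301L at 15 uM with trace Alexa 594 label, heparin inducer 20 uM, pH 7 sodium acetate buffer, 37 C for 6 hr; endpoint ThT signal.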
# HTT cytoprotect: cytoprotection in Huntington HTT-Q103 PC12 cell model; PC12 HTT-Q103 induced, cytoprotection, ATP luminescence, 40 h; Potency, µM (doses to about 56.4 µM), most hits filed as activators; actives 0.14% (n = 230,000); further: nearly all actives have a fitted effect of over 45% in size
#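 Quantitative HTS on tebufenozide-induced (100 nM) PC12 cells expressing HTTQ103 exon 1–GFP; compounds tested as a concentration series; survival measured via cellular ATP.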
# HTT aggregate: inhibitors of mutant huntingtin aggregate formation in PC12 cells; PC12 HttQ103-GFP aggregates, Acumen cytometry, 40 h; AID 1688; Potency, µM (doses to about 46.1 µM), hits mostly inhibitors; actives 1.1% (n = 220,000); further: nearly all actives have a fitted effect of over 60% in size
#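 Steps: seed 1500 PC12 HTTQ103-GFP cells/well; add tebufenozide, 100 nM final; add compound titration; add ATPLite reagent; quantify GFP aggregates by laser scanning cytometry.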
# Tau fibril FP: tau fibrillization inhibition (FP) | K18 P301L tau heparin fibrillization, Alexa594 FP, 6 h | actives 0.39% (n = 280,000) | Potency, µM (series often up to 57.7 µM), usual class: inhibitors | P10636; further: nearly all actives have a fitted effect of over 55% in size
#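 Compound effects on tau fibrillization are measured by Alexa 594 fluorescence polarization (ex 555, em 632 nm). K18 P301L tau is used at 15 uM with 0.24 uM labeled tracer, and 20 uM heparin induces aggregation over 6 hr at 37 C.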
# Numbers stand for hits; i = inactive; ? = inconclusive; nt = not tested or not shown; ! = not active in a repeat; [ ] = another dose, or the depositor's remark. The call rests on the fitted dose curve; in most records, active means well fitted curve in the direction sought with a large enough effect; inconclusive means small, poorly fitted or top-dose-only effect, or another doubt; inactive means no such curve, though single readings can be large; an effect the other way counts as inactive or inconclusive.
SMILES,Tau fluor cs,Tau ThT inhib,HTT cytoprotect,HTT aggregate,Tau fibril FP
Cc1cc(C)c2c(=O)n(CC(=O)Nc3cccc(Cl)c3C)sc2n1,?,nt,i[10 µM],i[9.22 µM],20µM
COc1ccccc1C(=O)NCc1nc2cccnc2n1Cc1ccc(F)cc1,i,i,nt,nt,i
Cc1ccc(NC(=S)NC(=O)c2ccc(F)cc2)cc1S(=O)(=O)Nc1ccccc1Cl,i,i,i[10 µM],i,i
CN1CC=C2C(C#N)=C(N)C(C#N)(C#N)[C@H](c3cccs3)[C@H]2C1,i,?,i[10 µM],i,?
N#C/C(=C\c1cc(O)c(O)c(O)c1)C(N)=O,i,?,i[10 µM],i[9.22 µM],i
CCOC(=O)N1CC=C2C(C#N)=C(N)C(C#N)(C#N)[C@H](c3ccccc3OCC)[C@H]2C1,i,i,i,i,i
COc1ccc(-n2c(-c3ccc(Br)cc3)c[n+]3c2SC(C)C3)cc1 (stereo not given),i,i,nt,10µM,i
COC(=O)N1C2=C(c3ccccc3[C@@H]1CC(=O)Nc1ccc3cc4ccccc4cc3c1)[C@@H]1C(=O)N(c3ccccc3)C(=O)[C@@H]1[C@H](C)C2,i[11.6 µM],i[11.5 µM],i[10 µM],nt,i[11.6 µM]
CCN(CC)CCCN1C=C2C(=O)C(C)(OC(=O)CCc3ccccc3)C(=O)C=C2C=C1c1ccc(C#N)cc1 (stereo not given),?,13µM!,i[10 µM],i[9.22 µM],?
Cc1ccc(NC(=O)Cn2cc(S(=O)(=O)N3CCC(C)CC3)c3ccccc3c2=O)c(Br)c1,i,i,nt,nt,?
Nc1cc(N)cc(-c2nc3ccccc3[nH]2)c1,13µM[quencher],13µM,i[10 µM],i,i
O=C1S/C(=C\C=C\c2ccco2)C(=O)N1c1ccc(O)cc1,16µM[quencher],14µM,i[10 µM],i,?
CCOc1ccc(/C=C(\C#N)C(=O)Nc2sc3c(c2C(=O)OC)C(C(=O)OC)CC3)cc1OC (stereo not given),i,3.16µM,nt,nt,?
CN(C1=C(N2CCCCC2)C(=O)c2ccccc2C1=O)c1ccccc1,?,?,i,i,i
Cc1nc(NCc2ccccc2)c2nc(-c3ccccc3)n(CCN(C)C)c2n1,i,i,i,nt,i
COc1ccc(CN=Cc2[nH]c3ccc(Br)c(Cl)c3c2O)cc1,?,16µM,i[10 µM],i,?
COc1cccc2[nH]c(C(=O)NN)c(N)c12,?,28µM,i[10 µM],i[9.22 µM],?
c1ccc(C[n+]2cccc3c4ccccc4ccc32)cc1,i,i,i,28.2µM,i
Oc1ccc(/C=N/Nc2nccnc2Cl)c(O)c1,i,?,i,i[9.22 µM],i
COc1cc(Cl)c(C)cc1NC(=O)C1CCCN(c2ncnc3onc(-c4ccc(F)cc4)c23)C1 (stereo not given),i,i,nt,nt,i
C#CCN(Cc1ccco1)C(=O)c1cc(COc2ccc(F)cc2Cl)on1,i,13µM,i[10 µM],i[9.22 µM],i[2.34 µM]
COc1ccc(CNc2ccnc(-c3ccccc3Cl)n2)c(OC)c1,nt,nt,i,nt,nt
CCS(=O)(=O)NCc1ccc2[nH]c3c(c2c1)CCCC3,?,i,i[10 µM],i,i
CC(C)c1ccc(Nc2c(-c3ccccn3)nc3ccccn23)cc1,?,?,nt,nt,i
CCN(CC)c1cc(C)c2cc(NC(=O)/C=C/c3cc(OC)c(OC)c(OC)c3)ccc2n1,?,4.5µM,nt,nt,i
SMILES,Tau fluor cs,Tau ThT inhib,HTT cytoprotect,HTT aggregate,Tau fibril FP
Cc1ccc(NS(=O)(=O)c2ccc(-c3cc(C)no3)cc2)c(C)c1,i,i,nt,nt,i
COc1ccc(OC)c(NC(=O)Nc2cccc(OCc3cc(=O)n4cc(C)ccc4n3)c2)c1,13µM[quencher],?,nt,nt,?
Cc1ccc(CN(C)C(=O)c2cc(COc3ccc(F)cc3Cl)on2)o1,i,?,i[10 µM],i[9.22 µM],i
Cc1ccc(-n2c(-c3ccc(Cl)cc3)c[n+]3c2CCC3)cc1,i,i,i[10 µM],i[9.22 µM],i
O=C(NCc1cccs1)c1cccc(Nc2nc3ccc(Br)cc3[nH]2)c1,7.9µM[quencher],?,i[10 µM],i,?
CCCCc1nc2c(c3c1C[C@H](C)OC3)CN(C(=O)COC)CC2,i[11.6 µM],i[11.5 µM],i[10 µM],nt,i[11.6 µM]
O=C(CCSc1nnc2scc(-c3ccccc3)n12)NCc1ccc2c(c1)OCO2,i,i,i[0.074 µM],i,i
O=C(Nc1ccccc1F)C(Cc1ccccc1)N1Cc2ccccc2C1=O (stereo not given),i,i,nt,nt,i
Cc1ccc(C)n1-c1sccc1C(=O)O,i,32µM,i,i,?
CNc1nc(-c2c[nH]c3ccccc23)cs1,28µM[quencher],25µM,i,i[9.22 µM],?
COc1ccc(/C=N/c2c(-c3ccc(OC)cc3)nc3n2CCS3)cc1,?,14.1µM,i[10 µM],i,i
C[C@@H](C(=O)N[C@@H](CO)Cc1ccccc1)[C@H]1C[C@]1(C)[C@H](NC(=O)OCc1ccccc1)c1ccccc1,i,i,i,nt,i
Cc1ccc2c(c1)C1C=CCC1C(C(=O)O)N2 (stereo not given),?,14µM,i[10 µM],i,?
O=C(O)c1ccccc1C(=O)Nc1cc2c(cc1Br)-c1ccccc1C2=O,nt,nt,i[10 µM],nt,nt
CC(Oc1ccccc1)C(=O)Nc1c(C(=O)Nc2cccc(F)c2)oc2ccccc12 (stereo not given),?,i,nt,nt,10µM
Cc1ccc(Nc2nc3ccccc3s2)c(C)c1,i,i,nt,i,i
CC1=NN(c2ccccc2)C(=O)C1N=Nc1ccc(N)cc1 (stereo not given),16µM[quencher],11µM,i[10 µM],i,i
CCCC/C=C/C(NC(=O)c1ccco1)c1ccccc1 (stereo not given),i,i,i,nt,i
Cc1[nH]c2ccccc2c1C(=O)CSC(=S)N(C)C1CCCCC1,?,i,nt,i,25µM
Cc1ccc2nc3cc([N+](=O)[O-])cc([N+](=O)[O-])c3cc2c1,?,3.2µM,nt,?,?
OCCCNCc1ccncc1,nt,nt,i[10 µM],nt,nt
COc1ccc2cc3c(N)nn(C(=O)Cc4ccc(Cl)cc4)c3nc2c1,i,i,i,7.9µM,i
N[C@@H](CSCc1ccc(I)cc1)C(=O)O,nt,nt,i[10 µM],nt,nt
C(=C\c1ccccc1)/C=N/Nc1nc2ccccc2s1,10µM[quencher],?,i,i,i
COc1cc(-c2nc(-c3ccccc3)c(-c3ccc(F)cc3)[nH]2)cc2c1OCO2,?,i,i[10 µM],i,i
SMILES,Tau fluor cs,Tau ThT inhib,HTT cytoprotect,HTT aggregate,Tau fibril FP
O=C(c1ccco1)c1coc2c1cc(O)c1ccccc12,?,3.5µM,i[10 µM],i[9.22 µM],i
O=C(O)CCCn1c(O)c(C=C2N=c3ccccc3=N2)sc1=S,i,?,i[10 µM],i[9.22 µM],i
O=C(NCCCO)c1ccc2nc(-c3ccco3)c(-c3ccco3)nc2c1,4.5µM[quencher],5µM,i[10 µM],i,8.9µM
Cc1nn(CCCC(=O)NCCc2ccc(Cl)cc2)c(=O)c2c1sc1ccccc12,i,i,nt,nt,i
CC(=O)Nc1ncc([N+](=O)[O-])s1,nt,nt,i,i,nt
NCCSSCCN,i,14µM,?,i[9.22 µM],?
CN1CC=C2C(C#N)=C(N)C(C#N)(C#N)[C@H](c3cccc(Cl)c3)C2C1 (stereo not given in full),i,20µM,i,i,?
